Experimental data reported in PubChem BioAssay AID1159580 (chemical genetic matrix, 2015).
In all, about 5,500 compounds went through this assay and about 2,000 (36%) were called active. Inconclusive results (about 18%) are left out. Cut-off read from the data, not from the text of the source: active = normalized growth mostly below about 0.91 (no sharp cut-off); inconclusive = no clear call, values can overlap the other calls; inactive = mostly above about 0.92. The list shows a part of the results.

Assay: chemical genetic growth profiling, strain panel (AID 1159580);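 note: tested at 20 µM; growth read once vehicle control cultures reached saturation at 30 °C; 1 = growth at the plate median or of vehicle wells; lower values mean less growth of the strain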
Conditions: growth OD
[1] = S. cerevisiae deletion strains, locus YHR030C, strain SLT2, stronger effect = lower value
[2] = S. cerevisiae deletion strains, locus YJL187C, strain SWE1, stronger effect = lower value

Measured: normalized growth

Cc1nn(Cc2ccccc2Cl)c(=N)s1
inactive: S. cerevisiae deletion strains, locus YAL013W, strain DEP1, stronger effect = lower value 1.01 | S. cerevisiae deletion strains, locus YBR229C, strain ROT2, stronger effect = lower value 0.999 | S. cerevisiae deletion strains, locus YCL061C, strain MRC1, stronger effect = lower value 0.992 | S. cerevisiae deletion strains, locus YDL101C, strain DUN1, stronger effect = lower value 0.991 | S. cerevisiae deletion strains, locus YDL134C, strain PPH21, stronger effect = lower value 0.978 | S. cerevisiae deletion strains, locus YDR150W, strain NUM1, stronger effect = lower value 0.971 | S. cerevisiae deletion strains, locus YEL061C, strain CIN8, stronger effect = lower value 1.02 | S. cerevisiae deletion strains, locus YGR078C, strain PAC10, stronger effect = lower value 0.997 | S. cerevisiae deletion strains, locus YGR229C, strain SMI1, stronger effect = lower value 0.985 | [1] 0.959 | S. cerevisiae deletion strains, locus YHR087W, strain rtc3, stronger effect = lower value 0.972 | [2] 0.995 | S. cerevisiae deletion strains, locus YJR043C, strain POL32, stronger effect = lower value 0.991 | S. cerevisiae deletion strains, locus YJR075W, strain HOC1, stronger effect = lower value 0.99 | S. cerevisiae deletion strains, locus YLR039C, strain RIC1, stronger effect = lower value 0.939 | S. cerevisiae deletion strains, locus YLR058C, strain SHM2 (second series), stronger effect = lower value 1.01 | S. cerevisiae deletion strains, locus YLR085C, strain ARP6, stronger effect = lower value 1.03 | S. cerevisiae deletion strains, locus YLR262C, strain YPT6, stronger effect = lower value 0.954 | S. cerevisiae deletion strains, locus YML094W, strain GIM5, stronger effect = lower value 1.04 | S. cerevisiae deletion strains, locus YMR219W, strain ESC1, stronger effect = lower value 0.998 | S. cerevisiae deletion strains, locus YMR263W, strain SAP30, stronger effect = lower value 1 | S. cerevisiae deletion strains, locus YMR307W, strain GAS1, stronger effect = lower value 0.981 | S. cerevisiae deletion strains, locus YNL153C, strain GIM3, stronger effect = lower value 1.02 | S. cerevisiae deletion strains, locus YNL298W, strain CLA4 (second series), stronger effect = lower value 0.932 | S. cerevisiae deletion strains, locus YNL322C, strain KRE1, stronger effect = lower value 0.985 | S. cerevisiae deletion strains, locus YNR030W, strain Alg12, stronger effect = lower value 0.988 | S. cerevisiae deletion strains, locus YOL006C, strain TOP1, stronger effect = lower value 0.939 | S. cerevisiae deletion strains, locus YPL055C, strain LGE1, stronger effect = lower value 1.06 | S. cerevisiae deletion strains, locus YPL241C, strain CIN2, stronger effect = lower value 0.993 | S. cerevisiae deletion strains, locus YPR135W, strain CTF4, stronger effect = lower value 0.972 | S. cerevisiae strains, strain wild type, stronger effect = lower value 0.96

COC(=O)[C@H](c1ccccc1Cl)N1CCc2sccc2C1
inactive: S. cerevisiae deletion strains, locus YAL021C, strain ccr4, stronger effect = lower value 0.993 | S. cerevisiae deletion strains, locus YAL026C, strain drs2, stronger effect = lower value 0.99 | S. cerevisiae deletion strains, locus YAL030W, strain snc1, stronger effect = lower value 0.982 | S. cerevisiae deletion strains, locus YBL061C, strain skt5, stronger effect = lower value 0.994 | S. cerevisiae deletion strains, locus YBR009C, strain hhf1, stronger effect = lower value 0.989 | S. cerevisiae deletion strains, locus YBR023C, strain chs3, stronger effect = lower value 0.981 | S. cerevisiae deletion strains, locus YBR171W, strain sec66, stronger effect = lower value 0.973 | S. cerevisiae deletion strains, locus YBR231C, strain swc5, stronger effect = lower value 0.998 | S. cerevisiae deletion strains, locus YBR279W, strain paf1, stronger effect = lower value 0.986 | S. cerevisiae deletion strains, locus YCL011C, strain gbp2, stronger effect = lower value 0.968 | S. cerevisiae deletion strains, locus YCL016C, strain dcc1, stronger effect = lower value 0.993 | S. cerevisiae deletion strains, locus YCL069W, strain vba3, stronger effect = lower value 0.991 | S. cerevisiae deletion strains, locus YCR088W, strain abp1, stronger effect = lower value 0.976 | S. cerevisiae deletion strains, locus YDL005C, strain med2, stronger effect = lower value 0.991 | S. cerevisiae deletion strains, locus YDL040C, strain nat1, stronger effect = lower value 0.961 | S. cerevisiae deletion strains, locus YDR001C, strain nth1, stronger effect = lower value 0.985 | S. cerevisiae deletion strains, locus YDR069C, strain doa4, stronger effect = lower value 1.01 | S. cerevisiae deletion strains, locus YDR137W, strain rgp1, stronger effect = lower value 0.912 | S. cerevisiae deletion strains, locus YDR159W, strain sac3, stronger effect = lower value 0.987 | S. cerevisiae deletion strains, locus YDR195W, strain ref2 0.971 | S. cerevisiae deletion strains, locus YDR297W, strain sur2, stronger effect = lower value 0.983 | S. cerevisiae deletion strains, locus YDR334W, strain swr1, stronger effect = lower value 0.995 | S. cerevisiae deletion strains, locus YDR335W, strain msn5, stronger effect = lower value 1.01 | S. cerevisiae deletion strains, locus YDR392W, strain spt3, stronger effect = lower value 0.984 | S. cerevisiae deletion strains, locus YEL003W, strain gim4, stronger effect = lower value 0.969 | S. cerevisiae deletion strains, locus YEL037C, strain rad23, stronger effect = lower value 0.981 | S. cerevisiae deletion strains, locus YEL061C, strain CIN8 (second series), stronger effect = lower value 0.98 | S. cerevisiae deletion strains, locus YER015W, strain faa2, stronger effect = lower value 0.986 | S. cerevisiae deletion strains, locus YER016W, strain bim1, stronger effect = lower value 0.98 | S. cerevisiae deletion strains, locus YER111C, strain swi4, stronger effect = lower value 0.972 | S. cerevisiae deletion strains, locus YER155C, strain BEM2 (second series), stronger effect = lower value 0.97 | S. cerevisiae deletion strains, locus YFR010W, strain ubp6, stronger effect = lower value 1 | S. cerevisiae deletion strains, locus YGL167C, strain pmr1, stronger effect = lower value 0.967 | S. cerevisiae deletion strains, locus YGL173C, strain kem1, stronger effect = lower value 0.979 | S. cerevisiae deletion strains, locus YGL227W, strain vid30, stronger effect = lower value 0.988 | S. cerevisiae deletion strains, locus YGL240W, strain doc1, stronger effect = lower value 0.989 | S. cerevisiae deletion strains, locus YGL253W, strain hxk2, stronger effect = lower value 1 | S. cerevisiae deletion strains, locus YHR013C, strain ard1, stronger effect = lower value 1.07 | S. cerevisiae deletion strains, locus YHR027C, strain rpn1, stronger effect = lower value 0.987 | [1] 0.961 | S. cerevisiae deletion strains, locus YHR079C, strain IRE1, stronger effect = lower value 0.956 | S. cerevisiae deletion strains, locus YHR142W, strain chs7, stronger effect = lower value 1.01 | S. cerevisiae deletion strains, locus YJL092W, strain hpr5, stronger effect = lower value 0.98 | S. cerevisiae deletion strains, locus YJL095W, strain BCK1 (second series), stronger effect = lower value 0.983 | S. cerevisiae deletion strains, locus YJL095W, strain BCK1, stronger effect = lower value 0.98 | S. cerevisiae deletion strains, locus YJL115W, strain asf1, stronger effect = lower value 1 | S. cerevisiae deletion strains, locus YJL129C, strain trk1, stronger effect = lower value 0.959 | S. cerevisiae deletion strains, locus YJL154C, strain vps35, stronger effect = lower value 0.97 | S. cerevisiae deletion strains, locus YJL164C, strain tpk1, stronger effect = lower value 0.976 | S. cerevisiae deletion strains, locus YJL166W, strain qcr8, stronger effect = lower value 0.991 | [2] 0.984 | S. cerevisiae deletion strains, locus YJR066W, strain TOR1, stronger effect = lower value 0.982 | S. cerevisiae deletion strains, locus YKL160W, strain elf1, stronger effect = lower value 0.988 | S. cerevisiae deletion strains, locus YKR026C, strain gcn3, stronger effect = lower value 1 | S. cerevisiae deletion strains, locus YKR091W, strain srl3, stronger effect = lower value 0.983 | S. cerevisiae deletion strains, locus YLL001W, strain dnm1, stronger effect = lower value 1.01 | S. cerevisiae deletion strains, locus YLL026W, stronger effect = lower value 0.977 | S. cerevisiae deletion strains, locus YLL041C, strain sdh2, stronger effect = lower value 0.991 | S. cerevisiae deletion strains, locus YLR027C, strain aat2, stronger effect = lower value 0.983 | S. cerevisiae deletion strains, locus YLR113W, strain HOG1, stronger effect = lower value 0.932 | S. cerevisiae deletion strains, locus YLR221C, strain rsa3, stronger effect = lower value 0.992 | S. cerevisiae deletion strains, locus YLR258W, strain gsy2, stronger effect = lower value 0.982 | S. cerevisiae deletion strains, locus YLR262C, strain YPT6 (second series), stronger effect = lower value 0.95 | S. cerevisiae deletion strains, locus YLR320W, strain mms22, stronger effect = lower value 0.963 | S. cerevisiae deletion strains, locus YLR342W, strain FKS1, stronger effect = lower value 0.982 | S. cerevisiae deletion strains, locus YLR357W, strain rsc2, stronger effect = lower value 1.09 | S. cerevisiae deletion strains, locus YLR370C, strain arc18, stronger effect = lower value 0.975 | S. cerevisiae deletion strains, locus YLR384C, strain iki3, stronger effect = lower value 0.975 | S. cerevisiae deletion strains, locus YML120C, strain ndi1, stronger effect = lower value 0.961 | S. cerevisiae deletion strains, locus YMR058W, strain fet3, stronger effect = lower value 0.989 | S. cerevisiae deletion strains, locus YMR125W, strain sto1, stronger effect = lower value 0.993 | S. cerevisiae deletion strains, locus YMR129W, stronger effect = lower value 0.979 | S. cerevisiae deletion strains, locus YMR205C, strain PFK2, stronger effect = lower value 0.971 | S. cerevisiae deletion strains, locus YMR231W, strain pep5, stronger effect = lower value 0.995 | S. cerevisiae deletion strains, locus YNL071W, strain lat1, stronger effect = lower value 0.968 | S. cerevisiae deletion strains, locus YNL183C, strain NPR1, stronger effect = lower value 0.941 | S. cerevisiae deletion strains, locus YNL209W, strain ssb2, stronger effect = lower value 0.998 | S. cerevisiae deletion strains, locus YNL248C, strain rpa49, stronger effect = lower value 1.07 | S. cerevisiae deletion strains, locus YNL322C, strain KRE1 (second series), stronger effect = lower value 0.981 | S. cerevisiae deletion strains, locus YNR049C, strain mso1, stronger effect = lower value 0.978 | S. cerevisiae deletion strains, locus YOR001W, strain rrp6, stronger effect = lower value 1 | S. cerevisiae deletion strains, locus YOR070C, strain gyp1, stronger effect = lower value 0.986 | S. cerevisiae deletion strains, locus YOR080W, strain dia2, stronger effect = lower value 0.994 | S. cerevisiae deletion strains, locus YOR083W, strain WHI5, stronger effect = lower value 0.981 | S. cerevisiae deletion strains, locus YOR106W, strain vam3, stronger effect = lower value 1.03 | S. cerevisiae deletion strains, locus YOR231W, strain MKK1, stronger effect = lower value 0.938 | S. cerevisiae deletion strains, locus YOR265W, strain rbl2, stronger effect = lower value 0.985 | S. cerevisiae deletion strains, locus YOR270C, strain vph1, stronger effect = lower value 1.02 | S. cerevisiae deletion strains, locus YOR290C, strain snf2, stronger effect = lower value 1.02 | S. cerevisiae deletion strains, locus YPL051W, strain arl3, stronger effect = lower value 0.992 | S. cerevisiae deletion strains, locus YPL078C, strain atp4, stronger effect = lower value 0.996 | S. cerevisiae deletion strains, locus YPL106C, strain sse1, stronger effect = lower value 0.987 | S. cerevisiae deletion strains, locus YPL240C, strain hsp82, stronger effect = lower value 0.986 | S. cerevisiae deletion strains, locus YPL256C, strain CLN2, stronger effect = lower value 0.894
